From PubChem BioAssay (NCI)
Several values for one entry are separate records, joined by “and”; a condition that tells them apart may be missing. Equal values may be shown once. Compounds without any hit were thinned out: in the full panel of roughly 79,000, 15% have a hit. More than one record can exist for a structure, and the calls need not agree. Activity calls are given as the source filed them. No stated cut-off is given here; in the data, active means growth inhibition above about 70%; inactive means the rest.

Legend:
[1] = NCI Yeast Anticancer Drug Screen. Data for the wt1 strain (AID 149);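 further: 0% = growth of vehicle-treated wt1 cultures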; settings: S. cerevisiae wt1 strain (SPY 50644) growth inhibition, stronger effect = higher value
Summary of the method: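 Measured: growth of wt1 yeast under compound versus vehicle treatment, reported as inhibition.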

[2] = NCI Yeast Anticancer Drug Screen. Data for the rad50EPP+ strain (AID 151);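 further: 0% = growth of vehicle-treated control cultures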; settings: S. cerevisiae rad50 mutant strain, stronger effect = higher value
Summary of the method: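 Read-out is yeast growth inhibition relative to vehicle; cells used were the rad50EPP+ strain.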

[3] = NCI Yeast Anticancer Drug Screen. Data for the mgt1 strain (AID 153); settings: S. cerevisiae mgt1 mutant growth inhibition, stronger effect = higher value
Summary of the method: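 Measured: inhibition of mgt1 yeast growth by compound, normalized to vehicle-treated cultures.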

[4] = NCI Yeast Anticancer Drug Screen. Data for the rad50 strain (AID 155);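 further: 0% = growth of vehicle-only cultures of the same strain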; settings: S. cerevisiae rad50 strain growth inhibition, stronger effect = higher value
Summary of the method: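 Growth of the mutant yeast was measured after compound exposure and referenced to vehicle-treated cultures.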

[5] = NCI Yeast Anticancer Drug Screen. Data for the mec2-1 strain (AID 157); settings: S. cerevisiae mec2-1 strain, stronger effect = higher value
Summary of the method: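 Using mec2-1 yeast: add compound, measure growth, express inhibition versus vehicle-treated cultures.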

[6] = NCI Yeast Anticancer Drug Screen. Data for the rad14 strain (AID 159);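 further: 0% = growth of vehicle-treated control cultures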; settings: S. cerevisiae rad14 strain growth inhibition, stronger effect = higher value
Summary of the method: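 Here, inhibition of yeast growth was measured after compound exposure, using a strain with a genetic defect in DNA damage repair and vehicle-treated cultures as the reference.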

[7] = NCI Yeast Anticancer Drug Screen. Data for the sgs1 mgt1 strain (AID 161);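 further: 0% = growth of cultures given vehicle only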; settings: S. cerevisiae sgs1 mgt1 strain, stronger effect = higher value
Summary of the method: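 Percent growth inhibition was derived by comparing compound-exposed mutant yeast with vehicle-exposed cultures. The strain carries alterations in DNA damage repair.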

[8] = NCI Yeast Anticancer Drug Screen. Data for the cln2 rad14 strain (AID 165);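 further: 0% = growth equal to vehicle treated cultures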; settings: S. cerevisiae cln2 rad14 strain, stronger effect = higher value
Summary of the method: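 Yeast strain cln2 rad14, bearing defects in cell cycle control and DNA repair, serves as the test system; values reflect growth inhibition compared with vehicle.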

[9] = NCI Yeast Anticancer Drug Screen. Data for the bub3 strain (AID 167); settings: S. cerevisiae bub3 mutant strain, stronger effect = higher value
Summary of the method: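 Whole-cell yeast assay. The mutant strain was incubated with compounds, and growth inhibition was determined by comparison with vehicle-treated cells.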

[10] = NCI Yeast Anticancer Drug Screen. Data for the wt2 strain (AID 169);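 further: 0% = growth of vehicle-treated yeast cultures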; settings: S. cerevisiae wt2 strain growth inhibition, stronger effect = higher value
Summary of the method: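 Treated yeast vs. vehicle-treated yeast: growth inhibition determined.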

[11] = NCI Yeast Anticancer Drug Screen. Data for the mlh1 strain (AID 171);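 further: 0% = growth of vehicle-treated control cultures of the same strain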; settings: S. cerevisiae mlh1 strain growth inhibition, stronger effect = higher value
Summary of the method: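 A yeast strain with a defined genetic lesion serves as the test organism. Cultures receive compound or vehicle, and growth is measured.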

[12] = NCI Yeast Anticancer Drug Screen. Data for the sgs1 strain (AID 173);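 further: 0% = growth of vehicle-only control cultures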; settings: S. cerevisiae sgs1 mutant, stronger effect = higher value
Summary of the method: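 A genetically defined yeast mutant is incubated with the test compound, and its growth is compared to that of the same strain given vehicle.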

[13] = NCI Yeast Anticancer Drug Screen. Data for the mlh1 rad18 strain (AID 175); settings: S. cerevisiae mlh1 rad18 strain growth inhibition, stronger effect = higher value
Summary of the method: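 Steps: expose repair-defective yeast to compound; measure growth; express inhibition against vehicle-treated controls.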

[14] = NCI Yeast Anticancer Drug Screen. Data for the rad18 strain (AID 177); settings: S. cerevisiae rad18 mutant growth inhibition, stronger effect = higher value
Summary of the method: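 Measured value is growth inhibition of a yeast strain bearing a DNA repair alteration, referenced to vehicle-treated cells.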

[15] = NCI Yeast Anticancer Drug Screen. Data for the CLN2oe strain (AID 163);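 further: 0% = growth of vehicle-only control cultures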; settings: S. cerevisiae CLN2oe strain, stronger effect = higher value
Summary of the method: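 Whole-cell yeast growth assay. A strain engineered for altered cell-cycle control received compound, and inhibition relative to vehicle-treated cultures was recorded.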

[16] = at 5.0 µM (retest, dose inferred, filed as 0.5)
[17] = at 50.0 µM (retest, dose inferred, filed as 5.0)

Measured: growth inhibition

CCCC/C=C/C(C)(C(=O)OCC)C(=O)OCC
inactive: [1]; at 1.2 µM -5% | [1]; at 3.7 µM -5% | [1]; at 11.0 µM -5% | [1]; at 33.0 µM -7% | [1]; at 100.0 µM 3% | [2]; at 1.2 µM -3% | [2]; at 3.7 µM 0% | [2]; at 11.0 µM 4% | [2]; at 33.0 µM 9% | [2]; at 100.0 µM 16% | [3]; at 1.2 µM -4% | [3]; at 3.7 µM -4% | [3]; at 11.0 µM -4% | [3]; at 33.0 µM -2% | [3]; at 100.0 µM 16% | [4]; at 1.2 µM -6% | [4]; at 3.7 µM -5% | [4]; [16] 10% | [4]; at 11.0 µM -1% | [4]; at 33.0 µM 0% | [4]; [17] 8% | [4]; at 50.0 µM -6.4% | [4]; at 100.0 µM 19% | [5]; at 1.2 µM -2% | [5]; at 3.7 µM -4% | [5]; [16] 3% | [5]; at 11.0 µM -1% | [5]; at 33.0 µM 5% | [5]; [17] 16% | [5]; at 50.0 µM 26.9% | [5]; at 100.0 µM 25% | [6]; at 1.2 µM -5% | [6]; at 3.7 µM -5% | [6]; at 11.0 µM -1% | [6]; at 33.0 µM 3% | [6]; at 100.0 µM 15% | [7]; [16] 0% | [7]; [17] 51% | [7]; at 50.0 µM 37.6% | [8]; [16] -6% | [8]; [17] 32% | [8]; at 50.0 µM 58.5% | [9]; at 1.2 µM -6% | [9]; at 3.7 µM -5% | [9]; [16] -2% | [9]; at 11.0 µM -6% | [9]; at 33.0 µM -1% | [9]; [17] 12% | [9]; at 50.0 µM 67.8% | [9]; at 100.0 µM 19% | [10]; at 1.2 µM -4% | [10]; at 3.7 µM -4% | [10]; at 11.0 µM -6% | [10]; at 33.0 µM -4% | [10]; at 100.0 µM 14% | [11]; at 1.2 µM -4% | [11]; at 3.7 µM -3% | [11]; at 11.0 µM -1% | [11]; at 33.0 µM 5% | [11]; at 100.0 µM 29% | [12]; at 1.2 µM -3% | [12]; at 3.7 µM -1% | [12]; at 11.0 µM 3% | [12]; at 33.0 µM 6% | [12]; at 100.0 µM 38% | [13]; [16] 11% | [14]; at 1.2 µM -4% | [14]; at 3.7 µM 1% | [14]; at 11.0 µM 6% | [14]; at 33.0 µM 13% | [14]; at 100.0 µM 35%
active: [13]; [17] 81% | [13]; at 50.0 µM 70.2%

Cc1cc(N(CCOS(C)(=O)=O)CCOS(C)(=O)=O)ccc1C=Nc1ccc(-c2nc(Cc3ccccc3)sc2C)cc1
97% (active) and 46% (inactive): [5]; [17]
active: [1]; at 33.0 µM 90% | [1]; at 100.0 µM 98% | [2]; at 100.0 µM 92% | [3]; at 33.0 µM 90% | [3]; at 100.0 µM 98% | [4]; at 11.0 µM 71% | [4]; at 33.0 µM 93% | [4]; at 100.0 µM 97% | [5]; at 11.0 µM 72% | [5]; at 33.0 µM 93% | [5]; at 100.0 µM 98% | [6]; at 11.0 µM 80% | [6]; at 33.0 µM 96% | [6]; at 100.0 µM 96% | [7]; at 50.0 µM 85.5% and 85.9% | [15]; at 33.0 µM 91% | [15]; at 100.0 µM 97% | [9]; at 33.0 µM 89% | [9]; at 100.0 µM 98% | [10]; at 33.0 µM 92% | [10]; at 100.0 µM 98% | [11]; at 33.0 µM 92% | [11]; at 100.0 µM 97% | [12]; at 33.0 µM 94% | [12]; at 100.0 µM 98% | [13]; at 50.0 µM 77% | [14]; at 3.7 µM 73% | [14]; at 11.0 µM 90% | [14]; at 33.0 µM 94% | [14]; at 100.0 µM 98%
inactive: [1]; at 1.2 µM -29% | [1]; at 3.7 µM -10% | [1]; at 11.0 µM 28% | [2]; at 1.2 µM 1% | [2]; at 3.7 µM -19% | [2]; at 11.0 µM 10% | [2]; at 33.0 µM 37% | [3]; at 1.2 µM -24% | [3]; at 3.7 µM 4% | [3]; at 11.0 µM 55% | [4]; at 1.2 µM 12% | [4]; at 3.7 µM 23% | [4]; [16] 44% and 1% | [4]; at 50.0 µM 52.9% | [5]; at 1.2 µM -26% | [5]; at 3.7 µM 4% | [5]; [16] 40% and -3% | [5]; at 50.0 µM 49.3% | [6]; at 1.2 µM 3% | [6]; at 3.7 µM 38% | [7]; [16] 23% and 3% | [7]; [17] -12% and 43% | [15]; at 1.2 µM 23% | [15]; at 3.7 µM 0% | [15]; at 11.0 µM 57% | [8]; [16] 29% and 0% | [8]; [17] -12% and 35% | [9]; at 1.2 µM -32% | [9]; at 3.7 µM -38% | [9]; [16] 16% and -2% | [9]; at 11.0 µM 25% | [9]; [17] -14% and 55% | [10]; at 1.2 µM -12% | [10]; at 3.7 µM 10% | [10]; at 11.0 µM 48% | [11]; at 1.2 µM -32% | [11]; at 3.7 µM -15% | [11]; at 11.0 µM 46% | [12]; at 1.2 µM 3% | [12]; at 3.7 µM 15% | [12]; at 11.0 µM 66% | [14]; at 1.2 µM 41%
95% (active) and 49% (inactive): [4]; [17]
86.2% (active) and 27.1% (inactive): [8]; at 50.0 µM
84.2% (active) and 37% (inactive): [9]; at 50.0 µM
97% (active) and 43% (inactive): [13]; [17]
78% (active) and -3% (inactive): [13]; [16]
